# Source: PubChem BioAssay (NCI)
# Compounds without any hit were thinned out: in the full panel of roughly 83,000, 20% have a hit.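 Activity criterion: percent growth below 10, measured after cells in 96-well plates were exposed to a single compound concentration for 48 hours.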 Unmarked numbers belong to inactive results. Active and inactive are the calls of the source.
# Columns and labels:
# Experiment in all cases: NCI-60 one-dose screen, 48 h (100 = growth as untreated, 0 = no growth, -100 = all killed)
# Conditions in all cases: 10 µM unless noted
# SK-MEL-2 melanoma = tested on: SK-MEL-2 melanoma
# EKVX NSCLC = tested on: EKVX NSCLC
# UO-31 renal = tested on: UO-31 renal
# TK-10 renal = tested on: TK-10 renal
# ACHN renal = tested on: ACHN renal
# CAKI-1 renal = tested on: CAKI-1 renal
# A498 renal = tested on: A498 renal
# CCRF-CEM leukemia = tested on: CCRF-CEM leukemia
# MOLT-4 leukemia = tested on: MOLT-4 leukemia
# SR leukemia = tested on: SR leukemia
# RPMI-8226 leukemia = tested on: RPMI-8226 leukemia
# OVCAR-8 ovarian = tested on: OVCAR-8 ovarian
# OVCAR-5 ovarian = tested on: OVCAR-5 ovarian
# OVCAR-4 ovarian = tested on: OVCAR-4 ovarian
# SK-OV-3 ovarian = tested on: SK-OV-3 ovarian
# IGROV1 ovarian = tested on: IGROV1 ovarian
# OVCAR-3 ovarian = tested on: OVCAR-3 ovarian
# HS 578T breast = tested on: HS 578T breast
# NCI/ADR-RES ovarian = tested on: NCI/ADR-RES ovarian
SMILES,growth (SK-MEL-2 melanoma),growth (EKVX NSCLC),growth (UO-31 renal),growth (TK-10 renal),growth (ACHN renal),growth (CAKI-1 renal),growth (A498 renal),growth (CCRF-CEM leukemia),growth (MOLT-4 leukemia),growth (SR leukemia),growth (RPMI-8226 leukemia),growth (OVCAR-8 ovarian),growth (OVCAR-5 ovarian),growth (OVCAR-4 ovarian),growth (SK-OV-3 ovarian),growth (IGROV1 ovarian),growth (OVCAR-3 ovarian),growth (HS 578T breast),growth (NCI/ADR-RES ovarian)
CC/C=C\C/C=C\C[C@H]1C/C=C2/C(=O)C=C[C@@H]2C/C=C\CCC(=O)O1,-56.9% (active),31.4%,-49.7% (active),7.69% (active),-78.9% (active),14.5%,20.7%,-5.47% (active),2.83% (active),0.464% (active),-14.6% (active),7.21% (active),44.6%,26.7%,40.9%,13.1%,2.66% (active),43.6%,17.9%
COc1cc2c(cc1O)CC[C@@H]1[C@@H]2CC[C@]2(C)[C@@H](NCCN(C)C)CC[C@@H]12,-95.7% (active),-82.8% (active),-84.1% (active),-95.8% (active),-92.8% (active),-95.9% (active),-79.3% (active),-71.8% (active),-71.8% (active),-67.2% (active),-59.9% (active),-79% (active),-84% (active),-63.3% (active),-90% (active),-74.8% (active),-88.3% (active),-56.9% (active),-85.9% (active)
c1ccc2[nH]c(-c3ccc(Nc4nc(N5CCCC5)nc5[nH]ncc45)cc3)nc2c1,-48.1% (active),-8.31% (active),-27.1% (active),-6.9% (active),-58.3% (active),-22.3% (active),94.5%,-29.7% (active),-44.1% (active),-31.1% (active),-34.4% (active),-55.1% (active),17.9%,10.7%,22.2%,4.03% (active),-53.1% (active),-34% (active),1.12% (active)
O=c1cc(CSc2nnc(-c3ccc(F)cc3)o2)c2ccc3ccccc3c2o1,87%,88.7%,77.7%,102%,96.7%,91.1%,94.6%,112%,95.9%,–,–,96.4%,93%,108%,82.4%,101%,101%,95.5%,91.8%
C=C1C(=O)O[C@H]2[C@H]1CC/C(C=Nc1ccc(C(F)(F)F)cc1N)=C\CC[C@@]1(C)O[C@@H]21,-18.3% (active),31.2%,30.3%,1.36% (active),-38% (active),15.5%,46.8%,-5.78% (active),-3.3% (active),-2.49% (active),-17% (active),3.29% (active),31.5%,23.3%,65.4%,27.7%,-11.1% (active),7.74% (active),23.4%
COc1ccc(CN2c3ccccc3Sc3ccccc32)c(C(F)(F)F)c1,3.52% (active),49.9%,45.6%,65.5%,48.7%,32.5%,4.16% (active),10.5%,24%,12.1%,28.8%,31.1%,65.5%,44.2%,17.8%,43.4%,–,22.8%,22.7%
COc1ccc(-c2nc(SCC(=O)Nc3ccc(C(=O)/C=C/c4ccc(Cl)cc4)cc3)[nH]c(=O)c2C#N)cc1,100%,95.7%,89.1%,102%,98.9%,82.8%,101%,94.2%,84.4%,72.3%,98.3%,106%,109%,99.8%,96.2%,111%,101%,81.3%,102%
COc1ccc2c(c1)C(=O)/C(=C/c1cccnc1)CC2,97.7%,96.5%,92.3%,97.7%,88.5%,90.8%,100%,68%,82.4%,30.7%,1.31% (active),96.8%,93%,93.4%,101%,101%,98.6%,115%,94.8%
CCOC(=O)c1sc(Nc2ccc(Cl)cc2)nc1C,-0.883% (active),7.71% (active),-9.64% (active),26.5%,14.3%,10.4%,-32.9% (active),17.8%,10.7%,11%,7.4% (active),19.8%,51.6%,18.2%,20.3%,19.3%,27.4%,10.1%,17.5%
CC(=O)c1cc(C(=O)c2ccc3c(c2)Sc2ccccc2N3)n2ccccc12,20.3%,41.2%,19.9%,59.2%,26.2%,24.1%,-11.9% (active),5.4% (active),13.9%,–,5.63% (active),6.54% (active),68.2%,40.9%,9.84% (active),15%,-16.8% (active),24.9%,22.1%
CC(=O)O[C@H]1C(=O)[C@@]2(C)[C@H]([C@H](OC(=O)c3ccccc3)[C@]3(O)C[C@H](OC(=O)[C@H](OC(=O)CCC(=O)OC4CCC(S/N=C(N)/N=C(\N)N(C)C)CC4)[C@@H](NC(=O)c4ccccc4)c4ccccc4)C(C)=C1C3(C)C)[C@]1(OC(C)=O)CO[C@@H]1C[C@@H]2O (stereo partly drawn),12.8%,37.3%,47.3%,48.9%,39.7%,25.5%,26.7%,17.5%,22.5%,11.3%,14%,21.8%,39.5%,40.3%,28.4%,43.1%,10.2%,-9.33% (active),44.5%
CC(=O)OC[C@H]1O[C@H](OC(C)=O)[C@H](NC(=O)/C=C/CCl)[C@@H](OC(C)=O)[C@@H]1OC(C)=O,66.6%,94.9%,103%,75%,77.1%,101%,104%,24.6%,81.9%,44.5%,71.7%,81.6%,84.5%,68.2%,57.2%,93.9%,30.6%,92%,90.7%
N#CN1CCC[C@H]1C(=O)N1CCc2c(-c3[nH]nc4ncccc34)cccc21,3.74% (active),14.6%,2.24% (active),-15.6% (active),6.01% (active),-32.8% (active),-36.5% (active),17.5%,7.28% (active),6.84% (active),18.1%,1.11% (active),56.3%,18.5%,-1.17% (active),17.1%,-32% (active),-2.6% (active),8.38% (active)
CNC(=O)c1cc(Oc2ccc(NC(=O)Nc3ccc(Cl)c(SC)c3)c(F)c2)ccn1,21.6%,32.4%,42.6%,55.3%,52.6%,70.1%,41.3%,40.7%,22.8%,–,27.6%,49.9%,77.8%,16.3%,79.5%,56.4%,61.2%,56%,47.8%
NC(=NCCCOc1ccc(Cl)cc1)Nc1ccc(C(F)(F)F)cc1,41.3%,50.5%,37.1%,76.1%,9.43% (active),60.5%,35%,3.2% (active),–,-23.7% (active),-1.68% (active),66.3%,48.4%,34%,78.1%,-20.5% (active),58.3%,52.4%,62.8%
Cc1nc(Nc2ccc(F)c(Cl)c2)sc1C(=O)O,10.7%,8.63% (active),-8.39% (active),21%,11.2%,8.86% (active),-26.2% (active),9.7% (active),6.93% (active),5.95% (active),5.09% (active),14%,51.2%,21.7%,17.4%,19.3%,23%,18.7%,13.4%
